The whole screen tested about 370,000 compounds, of which about 3,100 (0.84%) were called active. Many of the other results were omitted from the sample, so actives are more common in it than they were. A number with no mark means an inactive call.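 The calls were made as follows: active = inhibition above the mean of compounds lying between control limits plus 3 SD, set per campaign (cut at about 8.5% in these data); inactive = the rest.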
These compounds were tested against Disintegrin and metalloproteinase domain-containing protein 17 (Homo sapiens) (UniProt P78536) (assay: inhibition of ADAM17 peptide cleavage – biochemical, QFRET, primary screen (AID 720648;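 also: 0% = DMSO-only wells as the low control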)). Conditions: recombinant ADAM17, EDANS/DABCYL FRET peptide cleavage; at 6.95 µM; hits give high values.
Chain of Disintegrin and metalloproteinase domain-containing protein 17 (Homo sapiens) (P78536 215-824 limits assumed): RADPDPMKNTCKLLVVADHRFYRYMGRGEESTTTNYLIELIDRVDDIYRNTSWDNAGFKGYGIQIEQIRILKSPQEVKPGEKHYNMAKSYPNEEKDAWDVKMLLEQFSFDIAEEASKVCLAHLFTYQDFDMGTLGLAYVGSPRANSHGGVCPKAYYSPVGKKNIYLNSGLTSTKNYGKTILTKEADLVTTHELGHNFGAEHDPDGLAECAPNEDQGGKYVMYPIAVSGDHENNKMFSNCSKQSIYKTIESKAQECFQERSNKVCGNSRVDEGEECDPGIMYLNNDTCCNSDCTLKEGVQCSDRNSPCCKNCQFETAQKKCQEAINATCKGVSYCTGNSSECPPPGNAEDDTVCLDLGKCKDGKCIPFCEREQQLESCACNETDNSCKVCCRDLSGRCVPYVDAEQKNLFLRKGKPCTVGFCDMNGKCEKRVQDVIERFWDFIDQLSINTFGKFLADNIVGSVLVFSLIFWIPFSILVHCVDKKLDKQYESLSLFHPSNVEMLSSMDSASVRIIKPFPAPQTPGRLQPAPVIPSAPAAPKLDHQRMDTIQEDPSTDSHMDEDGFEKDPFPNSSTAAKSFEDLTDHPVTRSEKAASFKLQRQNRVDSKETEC
Cc1onc(C(=O)NN)c1-c1csc(COc2ccccc2)n1 was tested, and the inhibition was 9% (active).
Cc1ccccc1C(=O)O was tested, and the inhibition was -1.22%.
For Cc1ccc(OCc2nnc(SC/C=C/c3ccccc3)n2Cc2ccco2)cc1, the inhibition was 10.7% (active).
In the case of COC(=O)[C@]12C[C@H](CC(=O)NCCc3ccccc3OC)C(=O)N(Cc3ccco3)C1=C[C@H](C(C)C)O[C@@H]2C1CC1, the inhibition is reported as -2.62%.
CCCCCCCCNS(=O)(=O)/C=C/c1cc(C)ccc1CNC(=O)OC(C)(C)C gave an inhibition of -2.49%.
COc1cccc(NC(=O)C2C(c3ccccc3)C2(Cl)Cl)c1 (stereo not drawn) was tested, and the inhibition was 9.55% (active).
O=C1C(=O)N(Cc2ccc(-c3ccsc3)cc2)c2ccc(OC(F)(F)F)cc21 was tested, and the inhibition was 1.76%.
With Cc1ccc(S(=O)(=O)N(C)CC(=O)NCCc2c[nH]c3ccccc23)cc1 the inhibition was 0.52%.
For C#CCNC(=O)C[C@H]1C[C@@]2(C(=O)OC)C(=C[C@H](C(C)C)O[C@@H]2C2CC2)N(Cc2ccco2)C1=O, the inhibition was -2.14%.
In the case of CCN(C(=O)[C@@H](C1CC1)[C@@H](O)c1ccc2ccccc2c1)c1ccccc1, the inhibition is reported as -1.62%.
In the case of O=C(Cc1ccc(Cl)c(Cl)c1)Nc1ccc(SC(F)F)cc1, the inhibition is reported as 8.77% (active).
Cc1ccc(Cn2cc(COC(=O)N(C)Cc3ccccc3)nn2)cc1 showed an inhibition of -1.03%.
For CCn1c(SCC(=O)N/N=C/c2ccccc2OCC(=O)O)nnc1-c1ccc(C(C)(C)C)cc1, the inhibition was -1.28%.
With Cc1ccc(-c2nnc(SCC(=O)Nc3ccc(Oc4ccccc4)cc3)n2Cc2ccco2)cc1 the inhibition was 9.36% (active).
With O=C(NCc1cccs1)C1CCN(S(=O)(=O)c2ccccc2[N+](=O)[O-])CC1 the inhibition was 1.09%.
CN(C(=O)c1cccc(NC(=O)Cc2cccc(NC(=O)C3CCCN(C(=O)C4CC4)C3)c2)c1)C1CCC1 (stereo not drawn) gave an inhibition of -2.72%.
With O=C1Nc2ccccc2OC1CC(=O)N1CCCCCCC1 (stereo not drawn) the inhibition was -1.23%.
For O=C(NC1CCCCN(Cc2ccc(Cl)cc2)C1=O)c1ccc(Br)cc1 (stereo not drawn), the inhibition was 5.04%.
CCOc1ccc(-c2n[nH]c(=S)n2/N=C/c2cc3c(cc2[N+](=O)[O-])OCO3)cc1 was tested, and the inhibition was -4.26%.
For COc1ccc(NS(=O)(=O)c2ccc(O)c(C(=O)OCC(=O)NC3CCCCC3)c2)cc1, the inhibition was -2.64%.
COC(=O)C[C@@H]1CC[C@H]2[C@@H](COc3ccc(NS(=O)(=O)CC(F)(F)F)cc3C(=O)N2C)O1 gave an inhibition of -6.55%.
Work on CN(NS(=O)(=O)c1cccs1)c1ncc(C(F)(F)F)cc1Cl yielded an inhibition of -1.66%.
For CC(c1ccc(N)cc1)c1cn(C)c2ccccc12 (stereo not drawn), the inhibition was 1.58%.
